According to ChEMBL document CHEMBL3433997, “St. Jude Leishmania screening dataset” (2016):

Columns and labels:
Assay type in all cases: functional
[1] = molecular target: Solute carrier family 2, facilitated glucose transporter member 1 (Homo sapiens) (UniProt P11166); assay: ST_JUDE_LEISH: Cytotoxicity at 2uM final concentration against transgenic Leishmania Mexicana promastigotes LmGLUT1 that are glucose transport deficient and complemented with the human glucose transporter GLUT1. Activity is measured by DNA content using SYBR green in vitro
[2] = molecular target: Hexose transporter 1 (Plasmodium falciparum) (UniProt O97467); assay: ST_JUDE_LEISH: Cytotoxicity at 2uM final concentration against transgenic Leishmania Mexicana promastigotes LmPfHT that are glucose transport deficient and complemented with the Plasmodium falciparum hexose transporter. Activity is measured by DNA content using SYBR green in vitro
[3] = molecular target: Glucose transporter (Leishmania mexicana) (UniProt O61059); assay: ST_JUDE_LEISH: Cytotoxicity at 2uM final concentration against transgenic Leishmania Mexicana promastigotes LmGT2 that are glucose transport deficient and complemented with the L. Mexicana glucose transporter 2. Activity is measured by DNA content using SYBR green in vitro

Solute carrier family 2, facilitated glucose transporter member 1 (Homo sapiens), sequence (P11166 whole entry): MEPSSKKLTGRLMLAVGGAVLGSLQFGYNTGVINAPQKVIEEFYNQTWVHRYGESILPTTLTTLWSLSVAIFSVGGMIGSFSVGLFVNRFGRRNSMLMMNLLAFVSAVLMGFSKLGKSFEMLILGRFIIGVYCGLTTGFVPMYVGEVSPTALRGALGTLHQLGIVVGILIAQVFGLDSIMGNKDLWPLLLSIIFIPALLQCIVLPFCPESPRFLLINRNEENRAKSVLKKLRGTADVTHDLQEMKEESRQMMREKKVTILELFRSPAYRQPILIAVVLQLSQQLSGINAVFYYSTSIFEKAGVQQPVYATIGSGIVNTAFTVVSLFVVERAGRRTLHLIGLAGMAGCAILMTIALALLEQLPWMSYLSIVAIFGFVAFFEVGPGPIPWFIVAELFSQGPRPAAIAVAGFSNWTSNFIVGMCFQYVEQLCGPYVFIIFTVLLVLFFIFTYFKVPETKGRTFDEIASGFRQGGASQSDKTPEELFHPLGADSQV

SMILES | inhibition [1] | inhibition [2] | inhibition [3]
O=c1cc(NCCCNCc2[nH]c3cc(Cl)ccc3c2Cl)[nH]c2ccccc12 | 5.19% | 3.33% | 4.15%
CCC(C)c1ccc(-n2c(Nc3ccccc3)nc3cc(S(N)(=O)=O)ccc32)cc1 (stereo unspecified) | 12.3% | 6.89% | 5.77%
CCCN(CC)CCOC(=O)c1ccccc1 | 8.35% | 7.44% | 9.33%
Oc1ccc(CCCNc2nc(NCc3ccccc3-c3ccccc3)nc(N3CCNCC3)n2)cc1 | -0.81% | -2.76% | 1.36%
Cc1cc(Nc2cccc(C(F)(F)F)c2)nc(NCc2ccccc2)n1 | 29.6% | 42.8% | 10.1%
NC1=NC(c2ccccc2)(c2ccccc2)C(=O)N1CCCCc1ccccn1 | -0.54% | -0.95% | -2.5%
CCOc1cc(CC)ccc1C1CCN(CCCCNC(=O)c2ccc(NC(=O)c3ccc(Cl)cc3)cc2)CC1 | 4.23% | 2.23% | 4.97%
Oc1ccccc1CNCc1ccc(-c2cnc(N3CCCC(c4ccccc4)C3)nc2)cc1 (stereo unspecified) | 3.52% | 2.64% | 9.12%
O=C(Nc1cccc(C(F)(F)F)c1)NC1CCN(c2ccnc3cc(Cl)ccc23)C1 (stereo unspecified) | -0.97% | -2.13% | 0.93%
O=C(Nc1cccc(Cl)c1)OC1CCCN2CCCCC12 (stereo unspecified) | 10.8% | 10.6% | 9.42%
Cc1c(-c2ccc(C(=O)NC3CC(C)(C)NC(C)(C)C3)cc2)[nH]c2cc(Cl)c(Cl)cc12 | 10.9% | 8.08% | 13.8%
CCCOc1c(CCNCCCCNCCc2ccc3ccccc3c2OCCC)ccc2ccccc12 | 60.8% | 13.6% | 40.1%
O=C(NC1CC1)c1ccc(N2CCC(Oc3ccc(F)cc3)CC2)nc1 | 2.46% | 1.1% | 1.42%
CCCCSc1ccc2nc(-c3c[nH]c4ccc(C#N)cc34)cn2c1 | -0.49% | 3.17% | 3.81%
CNc1cc(-c2ccc3ccnc(N)c3c2)nc(N)n1 | -1.76% | 0.35% | -3.58%
O=C(Nc1ccc(N2CCC(Nc3ccccn3)CC2)cc1)c1cnc(Cl)c(Cl)c1 | 18% | 10.4% | 4.85%
O=C(Nc1cccc(C(F)(F)F)c1)c1cccc(S(=O)(=O)NC2CCCN(CC3CCCCC3)C2)c1 (stereo unspecified) | 0.39% | 0.03% | 0.55%
CCOC(=O)c1c(SCc2cccc(F)c2F)[nH]c2ccccc2c1=O | 0.37% | -0.99% | 1.97%
COc1ccc(C2CC(c3ccccc3)=NN2C(=O)c2ccc(Br)o2)cc1 (stereo unspecified) | -0.17% | 0.43% | 0.09%
CC(CN1CCN(C)CC1)C(=O)Nc1ccc(-c2cccc(-c3nc4ccccc4[nH]3)c2)cc1 (stereo unspecified) | 2.41% | 1.7% | -0.2%
CC(C)CNCc1cccc(-c2ccccc2CNC2CCN(Cc3ccccc3)CC2)c1 | 5.47% | 4.95% | 7.56%
CC(=O)Nc1nc(C(=O)Nc2cccc(-c3ccc(-c4nc5ccccc5[nH]4)cc3)c2)cs1 | 13% | 11.8% | 10.3%
O=C(O)CCCN1CCCC(=C(c2ccccc2)c2ccccc2)C1 | 3.04% | 3.64% | 4.81%
NS(=O)(=O)Cc1cccc(-c2ccnc3ccc(-c4cccc(S(N)(=O)=O)c4)cc23)c1 | 3.2% | 0.84% | 1.72%

SMILES | inhibition [1] | inhibition [2] | inhibition [3]
CCCOc1cc(O)c(-c2[nH]nc(C)c2Oc2ccccc2)cc1CC | 1.25% | -0.1% | -1%
O=C(/C=C/c1ccc(Cl)c(Cl)c1)NCCCCCN1CCCN(C(=O)Nc2ccc(C(F)(F)F)cc2)CC1 | 2.96% | 2.53% | 5.5%
Cc1cc(NC(=O)CCCN2CCN(c3cccc(Cl)c3Cl)CC2)ccc1N1CCN(C(C)C)CC1 | 9.52% | 5.3% | 4.97%
Cc1ccc(S(=O)(=O)N2CCCN(C(=O)c3cc(-c4ccccc4)[nH]n3)CC2)cc1 | -1.48% | 0.45% | 0.04%
CC(C)C[C@H](NC(=O)c1cc2ccccc2s1)C(=O)N[C@H]1CCN(Cc2ccc(OC[C@@H]3CCCN3C)c3ccccc23)C1 | 3.88% | 5.05% | 2.71%
C=CCN1C(=O)C(C(C)=O)=C(O)C1c1ccccc1 (stereo unspecified) | -0.92% | -4.02% | 0.66%
CCc1cn2c3c(cc(C(=O)N[C@@H](Cc4ccccc4)[C@H](O)CN[C@@H](C)CC)cc13)N(C)S(=O)(=O)CC2 | 0.43% | 2.23% | -0.58%
O=C(CC1CCCC1)N(Cc1ccc(-c2ccc(CNC3Cc4ccccc4C3)cc2)cc1)CC1CCCCN1 (stereo unspecified) | 38.3% | 4.62% | 2.06%
CC[C@H](C)[C@@H](C(=O)N1CCOCC1)N1CC[C@H](NS(=O)(=O)CC(C)(C)c2ccc(Cl)cc2)C1=O | 0.22% | 0.79% | -1.13%
C=CCc1ccc(C[C@H](NC(=O)OC(C)(C)C)C(=O)OC)cc1 | 22.2% | 40.4% | 34.5%
O=C(Nc1cccc(C(F)(F)F)c1)c1ccc(S(=O)(=O)NC2CCN(CC3CCCCC3)CC2)cc1 | 1.83% | 1.62% | 5.57%
COCCNCC(O)Cn1c2ccc(Cl)cc2c2cc(Cl)ccc21 (stereo unspecified) | -1.12% | -1.7% | -0.53%
Nc1nc(N)c2c(Oc3cccnc3)cccc2n1 | 0.1% | -1.61% | -0.57%
CC(=O)Nc1ccc(S(=O)(=O)Nc2ccc(Nc3nc(C)cc(N4CCCCC4)n3)cc2)cc1 | 5.51% | 5.79% | 5.54%
C#CCCC(=O)Nc1cccc(-c2cccc(-c3nc4cc(C(F)(F)F)ccc4[nH]3)c2)c1 | -2.22% | 1.99% | 1.42%
COc1cc(Cc2cnc(N)nc2N)cc(OCCCc2cc(OCc3ccccc3)no2)c1OC | 10% | 8.52% | 8.73%
COc1cc(C2NCC3(CCOCC3)c3cc4c(cc32)OCCO4)cc(OC)c1OC (stereo unspecified) | 10.2% | 6.69% | 7.63%
CC(C)c1cc(Oc2c(I)cc(CCNCc3ccccc3)cc2I)ccc1O | 0.46% | 1.39% | 0.47%
COc1ccc(NC(=O)Nc2cccc(-c3cccc(-c4nc5cc(F)ccc5[nH]4)c3)c2)cc1 | 1.35% | 1.38% | 0.62%
Cc1cccc(-c2cccc(CNc3nc(NCCc4ccc(O)cc4)nc(N4CCNCC4)n3)c2)c1 | 2.88% | 3.88% | 2.83%
Cc1noc(C)c1-c1cccc(CNCc2cccc(-c3cccc(-c4nc5cc(C(F)(F)F)ccc5[nH]4)c3)c2)c1 | 0.14% | 1.85% | 0.61%
Oc1ccc(CCNc2nc(NCc3ccccc3-c3cccc(Cl)c3)nc(N3CCNCC3)n2)cc1 | -2.47% | -1.9% | -2.27%
Cc1cccc(C)c1N1CCN(C2CCC(NC(=O)/C=C/c3ccccc3)CC2)CC1 (stereo unspecified) | 1.7% | 1.21% | 1.49%
COC(=O)Cn1c2ccccc2c2c(N)c(C(=O)OC)c(C)nc21 | 0.93% | 0.97% | -0.45%

SMILES | inhibition [1] | inhibition [2] | inhibition [3]
COc1ccc2ncc(F)c(CCN3CCC(NCc4ccc5c(c4)CCO5)CC3)c2n1 | 16.7% | 21.4% | 20.6%
CN(Cc1ccc(C#N)cc1)C1CCN(c2cc(NC(=O)c3cccc(F)c3)ccn2)CC1 | -1.86% | -1.81% | 0.96%
CC(=O)Oc1cc(OCc2ccccc2)c(OC(C)=O)c(OCc2ccccc2)c1 | 6.3% | 5.31% | -0.19%
O=[N+]([O-])c1cc(/C=N/Nc2nc3nonc3nc2Nc2ccc(F)cc2)c(Cl)cc1Cl | -0.53% | -0.25% | -0.83%
CCC[C@@H]([C@@H](CC(C)C)C(=O)N[C@@H](CCCCNC(=O)c1cccc(OC)c1)C(=O)Nc1nccs1)N(O)C=O | 8.94% | 10.2% | 5.1%
Cc1cc(=NN=Cc2ccc(F)cc2)c2cc(F)ccc2[nH]1 | 2.6% | 3.14% | -7.33%
COc1cccc(Cc2cnc3nc(N)nc(N)c3c2C)c1 | 2.99% | 1.68% | 3.44%
COc1ccc2ncc(F)c(CCN3CC[C@H](NCc4cc(C#N)c5c(c4)OCCO5)[C@H](O)C3)c2c1 | 42.4% | 57.5% | 70.8%
COc1ccc(CN2CCC(C(=O)Nc3cccc(-c4cccc(Cl)c4)c3)CC2)cc1O | 5.45% | 7.5% | 6.49%
O=C(/C=C/c1ccc(-c2nc3ccc(Cl)cc3[nH]2)cc1)NCc1cccc(F)c1 | 4.5% | 4.66% | 4.07%
COC(=O)c1cccc(CNCc2cccc(-c3cccc(-c4nc5cccc(C)c5[nH]4)c3)c2)c1 | 9.22% | 8.21% | 6.67%
CC(C)CCCC(C)(C)NC[C@@H](O)[C@H](Cc1ccccc1)NC(=O)c1cc(NC(C)C)cc(N2CCCCS2(=O)=O)c1F | 7.51% | 5.83% | 7.87%
CC(=O)N(C)c1ccc(C(=O)Nc2cccc(-c3cccc(-c4nc5cc(C(F)(F)F)ccc5[nH]4)c3)c2)cc1 | 8.18% | 7.82% | 5.77%
Cc1cc(Nc2ccc(C)c(Cl)c2)n2nc(C(F)(F)F)nc2n1 | 6.65% | 2.47% | 1.18%
O=C(Nc1ccc2c(c1)OCCO2)c1cc(-c2cccnc2)nc2ccc(Cl)cc12 | 3.75% | 1.71% | 0.65%
CCc1nc(N)nc(N)c1-c1ccc2c(c1)CCCC2 | 2.54% | 3.35% | 2%
CN(CCN)Cc1ccc(-c2ccc(-c3nc4cc(C(F)(F)F)ccc4[nH]3)s2)cc1 | 15.1% | 14.8% | 11.4%
O=C(Nc1ccc(-c2ccccc2)s1)N[C@H]1CCN(Cc2ccc(OCCCN3CCCCC3)cc2)C1 | 0.93% | 1.34% | 2.81%
Cc1[nH]c(C)c(-c2ccc(-c3cccc(Cl)c3)nc2)c(=O)c1Cl | 0.79% | 2.52% | 1.48%
O=C(CCCCCNC(=O)c1ccc(O)c(-c2ccc(Cl)c(Cl)c2)c1)NC1CCCc2ccccc21 (stereo unspecified) | 2.15% | 2.14% | 2.15%
Cc1cc(N(C)C)nc(Nc2ccc(NC(=O)c3c(F)cccc3Cl)cc2)n1 | 7.36% | 7.84% | -0.01%
O=c1cc(NCC2(CNCc3cn(Cc4ccccc4)c4ccccc34)CCCCC2)[nH]c2ccccc12 | 4.81% | 5.38% | 5.44%
CCCC(=O)Nc1ccc(OCCCN(Cc2ccccc2C(F)(F)F)c2ccc(C#N)c(C(F)(F)F)c2)cc1 | 3.53% | 4.53% | 4.55%
O=C(Nc1ccsc1)Nc1cccc(-c2ccc(-c3nc4cc(C(F)(F)F)ccc4[nH]3)cc2)c1 | 6.66% | 6.27% | 7.95%
